These results are taken from ChEMBL document CHEMBL3988442, “University of Dundee, Small-Polar-MMV Screening Library” (2021).

Holding throughout (set-up): scale not given: direction of the effect not stated beside the values
In assay [1] the target is Protein translocase subunit SecA (Escherichia coli (strain K12)) (UniProt P10408). Description: Assay to Identify E. coli SecA ATPase Inhibitors. Particulars: 30 µM. Type of assay: functional.
The target of assay [2] is T1, Ubiquitin-activating enzyme e1, putative (Leishmania donovani (strain BPK282A1)) (UniProt E9BSI1).
T1 sequence (whole entry): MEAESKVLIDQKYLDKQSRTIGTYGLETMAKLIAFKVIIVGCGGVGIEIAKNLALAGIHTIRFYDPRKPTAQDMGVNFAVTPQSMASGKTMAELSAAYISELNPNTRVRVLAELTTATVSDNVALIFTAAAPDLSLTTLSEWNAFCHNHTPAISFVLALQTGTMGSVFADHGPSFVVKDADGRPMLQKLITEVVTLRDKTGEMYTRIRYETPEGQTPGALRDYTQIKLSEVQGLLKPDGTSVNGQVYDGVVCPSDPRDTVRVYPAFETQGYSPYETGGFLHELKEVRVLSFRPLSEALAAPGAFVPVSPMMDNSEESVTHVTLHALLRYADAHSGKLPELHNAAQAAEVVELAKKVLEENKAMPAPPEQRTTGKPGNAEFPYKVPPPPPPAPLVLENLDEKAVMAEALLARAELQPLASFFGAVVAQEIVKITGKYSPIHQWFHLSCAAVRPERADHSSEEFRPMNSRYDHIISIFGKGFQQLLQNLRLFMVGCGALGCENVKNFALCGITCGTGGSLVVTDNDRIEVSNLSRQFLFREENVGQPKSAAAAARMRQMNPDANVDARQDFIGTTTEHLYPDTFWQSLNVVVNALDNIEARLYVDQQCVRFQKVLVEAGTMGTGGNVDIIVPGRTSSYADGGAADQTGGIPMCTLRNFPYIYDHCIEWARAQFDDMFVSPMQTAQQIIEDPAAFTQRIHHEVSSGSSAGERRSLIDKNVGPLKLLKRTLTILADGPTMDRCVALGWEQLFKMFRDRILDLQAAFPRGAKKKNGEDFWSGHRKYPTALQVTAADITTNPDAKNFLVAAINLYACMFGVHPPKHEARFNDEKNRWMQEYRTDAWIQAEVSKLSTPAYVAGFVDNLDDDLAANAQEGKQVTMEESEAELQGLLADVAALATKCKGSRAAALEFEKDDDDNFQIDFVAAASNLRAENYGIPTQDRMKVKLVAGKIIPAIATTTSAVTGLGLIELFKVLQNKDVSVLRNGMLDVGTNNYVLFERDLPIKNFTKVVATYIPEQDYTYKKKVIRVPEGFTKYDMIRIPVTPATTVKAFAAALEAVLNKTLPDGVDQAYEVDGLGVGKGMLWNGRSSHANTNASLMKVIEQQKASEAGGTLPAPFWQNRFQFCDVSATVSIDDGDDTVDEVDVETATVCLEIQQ
Nature of the assay: Leishmania donovani Ubiquitin Activating Enzyme (LdE1). Type of assay: functional. Particulars: 30 µM.

Assay [3] concerns the target Sialic acid-binding Ig-like lectin 9 (Homo sapiens) (UniProt Q9Y336). Description: Hs-Siglec9 ALPHAscreen SOP 20170721. Particulars: 10 µM.
The next assay has as its system Trypanosoma cruzi. Nature of the assay: Trypanosoma cruzi phosphomannomutase and mannose-1-phosphate guanylyltransferase assay. Type of assay: functional. Particulars: 10 µM.
Assay [4] deals with T2, Arginase-2, mitochondrial (Homo sapiens) (UniProt P78540).
T2 sequence (whole entry): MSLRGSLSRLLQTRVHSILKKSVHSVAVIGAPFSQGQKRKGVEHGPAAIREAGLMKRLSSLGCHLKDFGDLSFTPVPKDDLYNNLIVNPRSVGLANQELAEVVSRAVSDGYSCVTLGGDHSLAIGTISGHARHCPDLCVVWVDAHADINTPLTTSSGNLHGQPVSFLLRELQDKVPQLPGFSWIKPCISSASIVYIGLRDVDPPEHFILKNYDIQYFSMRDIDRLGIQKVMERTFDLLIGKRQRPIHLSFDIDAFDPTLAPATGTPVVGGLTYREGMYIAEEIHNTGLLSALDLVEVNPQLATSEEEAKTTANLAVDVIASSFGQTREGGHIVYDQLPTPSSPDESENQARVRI
Description: in vitro enzyme assay to detect the production of urea directly proportional to the activity of Arginase II. Note: in the data most compounds retested in dose-response had high values. Format: functional. Particulars: 33.3 µM.

Assay [5] addresses T3, Proteasome subunit beta (Trypanosoma cruzi) (UniProt O96673).
T3 sequence (whole entry): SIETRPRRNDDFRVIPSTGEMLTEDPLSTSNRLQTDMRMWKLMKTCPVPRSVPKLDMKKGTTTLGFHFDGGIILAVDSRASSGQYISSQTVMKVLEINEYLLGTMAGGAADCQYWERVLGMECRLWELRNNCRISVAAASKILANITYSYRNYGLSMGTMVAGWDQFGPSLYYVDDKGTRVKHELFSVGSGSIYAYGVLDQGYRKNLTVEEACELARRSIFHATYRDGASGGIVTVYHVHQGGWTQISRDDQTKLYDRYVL
Nature of the assay: Trypanosoma cruzi proteasome chymotrypsin-like activity (TcProtChymo) assay. Note: in the data most compounds retested in dose-response had high values. Format: functional. Particulars: 9.37 µM.

For a further assay, the species on record is Homo sapiens. Description: To identify inhibition of the IFN signalling (Jak-Stat) pathway via expression of an eGFP reporter gene under the control of an IFN-stimulated response element (ISRE) containing MxA promoter. Type of assay: functional. Particulars: 30 µM.
Assay [6] has as its target T4, Tyrosyl-tRNA synthetase, putative (Trypanosoma cruzi (strain CL Brener)) (UniProt Q4DSP6).
T4 sequence (whole entry): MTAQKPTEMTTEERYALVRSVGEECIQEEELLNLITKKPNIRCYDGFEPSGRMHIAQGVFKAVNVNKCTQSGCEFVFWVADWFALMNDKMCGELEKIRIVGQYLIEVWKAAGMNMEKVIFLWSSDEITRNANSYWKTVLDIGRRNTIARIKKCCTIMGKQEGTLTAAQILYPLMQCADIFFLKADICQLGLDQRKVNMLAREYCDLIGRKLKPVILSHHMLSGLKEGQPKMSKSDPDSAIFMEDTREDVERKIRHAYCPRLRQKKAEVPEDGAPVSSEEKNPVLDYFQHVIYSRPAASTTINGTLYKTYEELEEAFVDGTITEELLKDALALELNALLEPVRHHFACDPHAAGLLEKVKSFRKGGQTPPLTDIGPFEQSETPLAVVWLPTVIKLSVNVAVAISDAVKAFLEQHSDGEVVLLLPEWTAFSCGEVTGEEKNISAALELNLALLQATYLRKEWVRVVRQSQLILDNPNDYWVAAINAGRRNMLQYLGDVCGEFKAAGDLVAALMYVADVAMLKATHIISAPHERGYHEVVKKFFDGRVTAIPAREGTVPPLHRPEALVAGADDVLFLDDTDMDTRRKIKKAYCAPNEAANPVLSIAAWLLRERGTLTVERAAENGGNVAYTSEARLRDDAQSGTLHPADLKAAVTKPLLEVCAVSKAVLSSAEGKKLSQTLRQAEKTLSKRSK
Description: Trypanosoma cruzi tyrosyl tRNA synthetase (TcYRS) _High Tyrosine SOP. Note: in the data most compounds retested in dose-response had high values. Format: functional. Particulars: 30 µM.

Assay [7] has as its target T4, Tyrosyl-tRNA synthetase, putative (Trypanosoma cruzi (strain CL Brener)). Nature of the assay: Trypanosoma cruzi tyrosyl tRNA synthetase (TcYRS) SOP. Type of assay: functional. Particulars: 30 µM.
Assay [8] concerns the target Chromo domain-containing protein 1 (Saccharomyces cerevisiae (strain ATCC 204508 / S288c) (Baker's yeast)) (UniProt P32657). Description: ScCHD-1 Enzyme Inhibition Assay. Note: in the data most compounds retested in dose-response had high values. Format: functional. Particulars: 30 µM.

For part of these data: Results with a measured potency or affinity are listed apart.

Sequence of Protein translocase subunit SecA (Escherichia coli (strain K12)) (P10408 whole entry): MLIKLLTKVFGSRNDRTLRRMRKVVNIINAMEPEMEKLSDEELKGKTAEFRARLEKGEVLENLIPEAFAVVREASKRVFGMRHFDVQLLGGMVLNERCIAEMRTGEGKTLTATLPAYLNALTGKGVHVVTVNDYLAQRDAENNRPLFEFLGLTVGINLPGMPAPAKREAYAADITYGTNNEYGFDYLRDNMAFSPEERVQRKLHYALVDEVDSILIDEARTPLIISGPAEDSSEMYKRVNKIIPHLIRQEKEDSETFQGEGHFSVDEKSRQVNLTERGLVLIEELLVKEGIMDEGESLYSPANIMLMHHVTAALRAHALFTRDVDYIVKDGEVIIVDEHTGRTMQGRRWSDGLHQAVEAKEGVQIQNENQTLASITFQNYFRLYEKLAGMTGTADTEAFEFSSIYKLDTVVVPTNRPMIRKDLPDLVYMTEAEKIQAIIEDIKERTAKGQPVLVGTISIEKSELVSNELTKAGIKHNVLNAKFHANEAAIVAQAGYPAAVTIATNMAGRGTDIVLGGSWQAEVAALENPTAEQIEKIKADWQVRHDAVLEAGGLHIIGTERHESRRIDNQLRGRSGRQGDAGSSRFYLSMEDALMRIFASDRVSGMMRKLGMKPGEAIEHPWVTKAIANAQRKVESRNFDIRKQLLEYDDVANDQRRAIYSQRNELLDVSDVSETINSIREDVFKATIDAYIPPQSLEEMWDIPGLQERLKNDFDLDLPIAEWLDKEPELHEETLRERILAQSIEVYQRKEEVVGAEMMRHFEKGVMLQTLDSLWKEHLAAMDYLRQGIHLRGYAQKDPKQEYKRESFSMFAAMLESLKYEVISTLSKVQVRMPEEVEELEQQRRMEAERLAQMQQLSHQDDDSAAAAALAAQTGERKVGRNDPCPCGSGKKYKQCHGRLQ
Sequence of Sialic acid-binding Ig-like lectin 9 (Homo sapiens) (Q9Y336 whole entry): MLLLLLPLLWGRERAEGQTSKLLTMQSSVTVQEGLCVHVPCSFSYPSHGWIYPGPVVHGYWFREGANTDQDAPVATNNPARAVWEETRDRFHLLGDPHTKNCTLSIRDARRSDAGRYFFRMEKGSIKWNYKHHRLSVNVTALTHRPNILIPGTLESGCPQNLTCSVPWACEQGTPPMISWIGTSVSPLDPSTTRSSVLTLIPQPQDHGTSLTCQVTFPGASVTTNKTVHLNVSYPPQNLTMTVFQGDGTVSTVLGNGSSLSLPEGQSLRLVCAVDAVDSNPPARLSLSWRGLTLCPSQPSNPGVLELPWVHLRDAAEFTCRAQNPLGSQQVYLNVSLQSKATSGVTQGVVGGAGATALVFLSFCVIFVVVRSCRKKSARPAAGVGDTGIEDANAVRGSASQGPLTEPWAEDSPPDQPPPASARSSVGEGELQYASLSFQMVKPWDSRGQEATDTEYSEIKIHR
Sequence of Chromo domain-containing protein 1 (Saccharomyces cerevisiae (strain ATCC 204508 / S288c) (Baker's yeast)) (P32657 whole entry, the tested form may be a part): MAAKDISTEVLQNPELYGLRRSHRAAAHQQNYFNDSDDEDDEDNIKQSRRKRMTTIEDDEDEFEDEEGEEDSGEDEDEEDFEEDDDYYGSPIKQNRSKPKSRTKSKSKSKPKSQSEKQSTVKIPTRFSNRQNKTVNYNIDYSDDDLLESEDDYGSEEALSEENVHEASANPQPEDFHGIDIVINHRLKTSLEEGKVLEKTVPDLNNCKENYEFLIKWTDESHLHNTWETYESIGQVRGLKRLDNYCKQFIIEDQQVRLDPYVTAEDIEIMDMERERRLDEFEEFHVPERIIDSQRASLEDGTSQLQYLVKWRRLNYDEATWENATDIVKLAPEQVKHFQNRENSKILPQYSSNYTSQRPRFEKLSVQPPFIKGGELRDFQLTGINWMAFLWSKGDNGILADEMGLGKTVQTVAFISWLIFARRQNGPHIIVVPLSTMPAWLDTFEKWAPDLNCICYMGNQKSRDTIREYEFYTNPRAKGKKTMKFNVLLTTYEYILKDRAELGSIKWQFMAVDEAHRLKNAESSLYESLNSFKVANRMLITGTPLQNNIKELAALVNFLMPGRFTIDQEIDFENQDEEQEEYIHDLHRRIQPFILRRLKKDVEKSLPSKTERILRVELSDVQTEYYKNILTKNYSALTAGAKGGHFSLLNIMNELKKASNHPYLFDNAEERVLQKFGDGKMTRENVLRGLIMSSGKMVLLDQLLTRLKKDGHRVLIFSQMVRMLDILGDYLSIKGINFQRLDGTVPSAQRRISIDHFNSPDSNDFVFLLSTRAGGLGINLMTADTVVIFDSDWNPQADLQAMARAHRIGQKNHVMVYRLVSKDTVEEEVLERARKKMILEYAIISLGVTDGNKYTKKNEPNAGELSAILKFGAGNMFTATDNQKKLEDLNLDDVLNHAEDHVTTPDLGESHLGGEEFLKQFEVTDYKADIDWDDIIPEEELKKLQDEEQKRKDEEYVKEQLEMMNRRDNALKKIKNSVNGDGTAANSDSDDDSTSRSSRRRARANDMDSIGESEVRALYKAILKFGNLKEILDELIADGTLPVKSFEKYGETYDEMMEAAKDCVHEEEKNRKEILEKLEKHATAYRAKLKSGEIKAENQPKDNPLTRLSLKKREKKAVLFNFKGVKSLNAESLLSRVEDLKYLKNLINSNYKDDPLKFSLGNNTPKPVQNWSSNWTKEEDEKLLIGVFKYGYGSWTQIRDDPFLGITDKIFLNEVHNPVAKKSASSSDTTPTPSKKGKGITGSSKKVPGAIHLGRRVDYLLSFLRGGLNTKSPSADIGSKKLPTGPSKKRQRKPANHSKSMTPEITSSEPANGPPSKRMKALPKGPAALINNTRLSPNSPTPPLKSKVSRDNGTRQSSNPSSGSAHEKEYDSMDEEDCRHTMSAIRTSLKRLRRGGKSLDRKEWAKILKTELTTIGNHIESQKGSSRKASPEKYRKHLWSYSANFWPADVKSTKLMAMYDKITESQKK

For `CCn1cc2c(n1)C(COC)CN(Cc1ccccn1)C2` (stereo not given), the Percent Effect in assay [1] was -4.98%; in assay [2] it was 9.09%; in [3], -6.05%; with Trypanosoma cruzi, -2.43%; in [4], -2.43%; in assay [5], 16.7%. Further, the Percent Effect was 34.2% in the assay listed under Homo sapiens, 2.63% in [6], 7.69% in [7] and -3.98% in assay [8].

For `NC(=O)CC1CCN(C(=O)NCc2ccccc2-n2cccn2)CC1`, the Percent Effect in assay [1] was -5.04%; in assay [2] it was 21.3%; in assay [3] it was 5.25%; in the assay on Trypanosoma cruzi, -0.602%; in [4], -1.77%; in assay [5], 9.41%. Moreover, the Percent Effect was 15% in the assay listed under Homo sapiens, 7.89% in assay [6], 15.4% in [7] and -10.3% in assay [8].

Regarding `CN1CCC/C1=N\S(=O)(=O)c1ccc(NC(=O)c2ccc(F)cc2)cc1`, the Percent Effect in assay [1] was 1.02%; in [2], 26%; in assay [3] it was 3.66%; in the assay on Trypanosoma cruzi it was 6.34%; in assay [4] it was 28.5%; in assay [5], 9.82%. The Percent Effect was 14.2% in the assay filed under Homo sapiens, 5.88% in [6], 28.2% in [7] and -9.94% in assay [8].

`Cc1cnn(CC2CCCCN2CCCS(N)(=O)=O)c1` (stereo not given): the Percent Effect in assay [1] is -1.01%; in assay [2] it was 21.3%; in [3], -1.72%; in the assay on Trypanosoma cruzi it was -2.01%; in [4], 3.55%; in assay [5], 11.3%. Moreover, the Percent Effect is 8.53% in the assay listed under Homo sapiens, 5.79% in [6], -2.56% in assay [7] and -12.4% in assay [8].

In the case of `CS(=O)(=O)c1ccc(NC(=O)NCc2ccc3c(c2)CCC3)cn1`, the Percent Effect in [1] was -2.45%; in assay [2], 0%; in assay [3] it was -3.31%; in the assay on Trypanosoma cruzi, 4.04%; in assay [4], -38.9%; in assay [5], -6.06%. Moreover, the Percent Effect in the assay listed under Homo sapiens is 4.37%; in [6] it was 5.26%; in assay [7] it was 8.43%; in assay [8] it was -1.11%.

Turning to `CC(C)CN1CCN(C)C2(CCN(Cc3ccsc3)CC2)C1=O`, the Percent Effect in assay [1] was -3.52%; in assay [2], 6.49%; in assay [3], -3%; with Trypanosoma cruzi it was 0.188%; in assay [4], 1.83%; in assay [5], -2.49%. Moreover, the Percent Effect in the assay listed under Homo sapiens is -6.74%; in assay [6], 7.73%; in assay [7], 10%; in [8] it was 1.23%.

For the molecule `CN1CC(=O)N(c2cnn(C)c2)CC12CCN(C(=O)c1ccsc1)C2` (stereo not given), the Percent Effect is -5.41% in [1]; 1.3% in assay [2]; 3.75% in assay [3]; -6.13% in the assay with Trypanosoma cruzi; 2.43% in [4]; 6.27% in assay [5]. Moreover, the Percent Effect in the assay listed under Homo sapiens is -0.162%; in [6], 2.63%; in [7] it was 2.56%; in assay [8], -2.51%.

As for `Cc1nc(CNC(=O)NCC(O)c2ccc(F)cc2F)cs1` (stereo not given), the Percent Effect in assay [1] is 0.239%; in assay [2], 13.3%; in [3], -2.61%; in the assay on Trypanosoma cruzi, -4.62%; in assay [4], 2.22%; in assay [5], 9.75%. Besides, the Percent Effect in the assay listed under Homo sapiens is -4.09%; in assay [6], 8.95%; in assay [7] it was 15.4%; in assay [8] it was -9.8%.

Regarding `CC(C)n1ccnc1C1CCN(C(=O)C2COc3ccccc3O2)CC1` (stereo not given), the Percent Effect in assay [1] is -9.12%; in assay [2], 5.41%; in [3], 10.4%; with Trypanosoma cruzi, 7.08%; in assay [4], 12.9%; in assay [5], 13.2%. Also, the Percent Effect is -5.55% in the assay filed under Homo sapiens, 7.98% in assay [6], 14.6% in assay [7] and -3.02% in assay [8].

Take `CCc1noc(C(C)N2CCOCC2)n1` (stereo not given): the Percent Effect in assay [1] was -7.21%; in assay [2], 10.7%; in assay [3], 7.7%; in the assay with Trypanosoma cruzi, 0.602%; in assay [4], 0.887%; in assay [5], 5.85%. The Percent Effect was 5.17% in the assay filed under Homo sapiens, 6.84% in assay [6], 5.13% in assay [7] and -8.94% in assay [8].

`O=C(c1cc(C2CC2)on1)N1CC[C@]2(C[C@H](Oc3cccnc3)CO2)C1`: the Percent Effect in assay [1] is -7.12%; in assay [2] it was 1.3%; in assay [3], -0.278%; in the assay on Trypanosoma cruzi, 6.52%; in [4], -12.2%; in assay [5], 6.27%. Moreover, the Percent Effect in the assay filed under Homo sapiens is -3.24%; in [6], 1.58%; in [7] it was 5.13%; in assay [8] it was 0.522%.

In the case of `Cc1cc(C(=O)NCc2ccc(N3CCCC(C(N)=O)C3)cc2)[nH]n1` (stereo not given), the Percent Effect in assay [1] was -7.13%; in [2], 10.7%; in assay [3], -2.98%; in the assay on Trypanosoma cruzi, -3.21%; in assay [4], -0.887%; in [5], 16.2%. Further, the Percent Effect in the assay listed under Homo sapiens was 14.9%; in assay [6], 0.526%; in assay [7] it was 5.13%; in assay [8], -7.84%.
